Inconclusive results are not listed. Where a call stands in place of a potency, no number is given. A number with no mark means an inactive call. Activity calls are given as the source filed them. Calls come from the whole dose curve; as a rule, active = well fitted cell-killing curve with a large enough effect in the repeat runs; inconclusive = weak or mixed curves; inactive = flat fitted curve, though single readings scatter.
assay: qHTS RealTime-Glo MT Cell Viability Assay in HepG2 cells - 32 hour (AID 1224877); conditions: RealTime-Glo luminescence; series mostly up to 76.8 µM; note: nearly all actives have a fitted effect of over 55% in size
Summary of the method: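 Viability was tracked continuously by NanoLuc luminescence from prosubstrate reduced by living HepG2 cells, at successive time points over 40 h of compound exposure. Cells with reagent were preincubated 5 h at 37 °C before compound addition.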

Row | Compound | Potency | activity change, negative = cytotoxic
1 | Cc1cccc(C)c1NC(=O)CN1CCCCCC1 | inactive | –
2 | OCCN(CCO)CCN(CCO)CCO | inactive | –
3 | O=c1[nH]cnc2c1ncn2[C@@H]1O[C@H](CO)[C@@H](O)[C@H]1O | inactive | –
4 | C=CC1CO1 (stereo not given) | inactive | –
5 | C[C@]12C(=O)OC(=O)[C@H]1[C@H]1C=C[C@@H]2C1 | inactive | –
6 | NNS(=O)(=O)c1ccc(Oc2ccc(S(=O)(=O)NN)cc2)cc1 | inactive | –
7 | CN1CCN(C2=Nc3cc(F)ccc3Cc3ccccc32)CC1 | inactive | –
8 | Cc1cn([C@@H]2O[C@H](CO)[C@@H](O)[C@@H]2F)c(=O)[nH]c1=O | inactive | –
9 | CCCc1c2oc(C(=O)O)cc(=O)c2cc2c(=O)cc(C(=O)O)n(CC)c12 | inactive | –
10 | Cc1ncc(CO)c(CN)c1O | inactive | –
11 | NC1=NCC2c3ccccc3Cc3ccccc3N12 (stereo not given) | inactive | –
12 | FC(F)(F)C(Cl)(Cl)Cl | inactive | –
13 | CCCOCCC | inactive | –
14 | Cc1cc2c(s1)Nc1ccccc1N=C2N1CCN(C)CC1 | inactive | –
15 | CCC(=O)Nc1ccc(O)cc1 | inactive | –
16 | CCC/C=C/CO | inactive | –
17 | C[C@@H]1CN(c2c(F)c(F)c3c(=O)c(C(=O)O)cn(C4CC4)c3c2F)C[C@H](C)N1 | – | 0.371% [at 15.8 µM]
18 | CCOC(=O)c1cc(=O)c2c(OCC(COc3cccc4oc(C(=O)OCC)cc(=O)c34)OC(=O)[C@@H](N)CCCCN)cccc2o1 | inactive | –

Row | Compound | Potency | activity change, negative = cytotoxic
19 | CCc1cc2cc(OC)c(OC)cc2c(Cc2ccccc2)n1 | inactive | –
20 | O=C(O)[C@@H]1CSCN1 | inactive | –
21 | COC(=O)c1ccc2cc(C(=O)OC)ccc2c1 | – | 0.0732% [at 15.8 µM]
22 | CCOC(=O)C(Br)c1ccccc1 (stereo not given) | inactive | –
23 | Cc1ccc([N+](=O)[O-])c(N)c1 | inactive | –
24 | CCCCCCCCCCCCCCCCOP(=O)([O-])OCC[N+](C)(C)C | inactive | –
25 | O=C1CCC(C2CCCCC2)CC1 | inactive | –
26 | CCCCCCCCOC(=O)CCCCCCCCC(=O)OCCCCCCCC | inactive | –
27 | CCCCCCn1c(=O)c2c(ncn2C)n(C)c1=O | inactive | –
28 | CN(C)Cc1ccccc1 | inactive | –
29 | Cc1c(N)cccc1N | inactive | –
30 | N#Cc1ccc(C(c2ccc(C#N)cc2)n2cncn2)cc1 | inactive | –
31 | O=CCCc1ccccc1 | inactive | –
32 | CCN(CC)CC1CCCCN1CC(=O)N1c2ccccc2C(=O)Nc2cccnc21 (stereo not given) | inactive | –
33 | Cc1ccsc1C(=CCCN1CCC[C@@H](C(=O)O)C1)c1sccc1C | inactive | –
34 | FC(F)(F)c1ccccc1 | inactive | –
35 | O=S(=O)(O)C(F)(F)F | inactive | –

From PubChem BioAssay (Tox21)
